# Test results taken from publication PMC11062922 (Nature Chemical Biology, 2023).
# Like-named read-outs stand apart in the source and are kept apart here.
# Experiments:
# AAK1 = test system: AAK1; parameters: species or system human, MV4-11 + K-562 + COLO205 + SK-N-BE2 + OVCAR-8; conditions: read-out: apparent Kd; compound concentrations: 100 nM and 1000 nM (sheet 'Samples'), CATDS: 1.09630092870236E-2; n = 1
# CLK1 = test system: CLK1; parameters: species or system human, MV4-11 + K-562 + COLO205 + SK-N-BE2 + OVCAR-8; conditions: read-out: apparent Kd; compound concentrations: 100 nM and 1000 nM (sheet 'Samples'), CATDS: 2.1787512742807501E-2; n = 1
# CLK4 = test system: CLK4; parameters: species or system human, MV4-11 + K-562 + COLO205 + SK-N-BE2 + OVCAR-8; conditions: read-out: apparent Kd; compound concentrations: 100 nM and 1000 nM (sheet 'Samples'), CATDS: 1.6953828831644601E-2; n = 1
# CSNK2A1;CSNK2A3 = test system: CSNK2A1;CSNK2A3; parameters: species or system human, MV4-11 + K-562 + COLO205 + SK-N-BE2 + OVCAR-8; conditions: read-out: apparent Kd, compound concentrations: 100 nM and 1000 nM (sheet 'Samples'), n = 1
# CSNK2A2 = test system: CSNK2A2; parameters: species or system human, MV4-11 + K-562 + COLO205 + SK-N-BE2 + OVCAR-8; conditions: read-out: apparent Kd, compound concentrations: 100 nM and 1000 nM (sheet 'Samples'), n = 1
# GAK = test system: GAK; parameters: species or system human, MV4-11 + K-562 + COLO205 + SK-N-BE2 + OVCAR-8; conditions: read-out: apparent Kd; compound concentrations: 100 nM and 1000 nM (sheet 'Samples'), CATDS: 2.5195285382478599E-2; n = 1
# GSK3A = test system: GSK3A; parameters: species or system human, MV4-11 + K-562 + COLO205 + SK-N-BE2 + OVCAR-8; conditions: read-out: apparent Kd; compound concentrations: 100 nM and 1000 nM (sheet 'Samples'), CATDS: 2.1035735190854499E-2; n = 1
# GSK3B = test system: GSK3B; parameters: species or system human, MV4-11 + K-562 + COLO205 + SK-N-BE2 + OVCAR-8; conditions: read-out: apparent Kd; compound concentrations: 100 nM and 1000 nM (sheet 'Samples'), CATDS: 1.8960420623414999E-2; n = 1
# MELK = test system: MELK; parameters: species or system human, MV4-11 + K-562 + COLO205 + SK-N-BE2 + OVCAR-8; conditions: read-out: apparent Kd; compound concentrations: 100 nM and 1000 nM (sheet 'Samples'), CATDS: 1.02944782662895E-2; n = 1
# NUAK1 = test system: NUAK1; parameters: species or system human, MV4-11 + K-562 + COLO205 + SK-N-BE2 + OVCAR-8; conditions: read-out: apparent Kd; compound concentrations: 100 nM and 1000 nM (sheet 'Samples'), CATDS: 1.06533204099584E-2; n = 1
# PAK4 = test system: PAK4; parameters: species or system human, MV4-11 + K-562 + COLO205 + SK-N-BE2 + OVCAR-8; conditions: read-out: apparent Kd; compound concentrations: 100 nM and 1000 nM (sheet 'Samples'), CATDS: 1.12669730748303E-2; n = 1
# PKN1 = test system: PKN1; parameters: species or system human, MV4-11 + K-562 + COLO205 + SK-N-BE2 + OVCAR-8; conditions: read-out: apparent Kd; compound concentrations: 100 nM and 1000 nM (sheet 'Samples'), CATDS: 1.22442733693101E-2; n = 1
# PKN3 [1] = test system: PKN3; parameters: species or system human, MV4-11 + K-562 + COLO205 + SK-N-BE2 + OVCAR-8; conditions: read-out: apparent Kd, n = 1;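 for IC50: NanoBRET target engagement in HEK293T cells transiently expressing full-length PKN3 with C-terminal NanoLuc, displacement of fluorescent tracer K5 (500 nM), BRET read after 2 h equilibration at 37 °C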
# Q6ZSR9 = Q6ZSR9 (human, UniProt Q6ZSR9); parameters: species or system MV4-11 + K-562 + COLO205 + SK-N-BE2 + OVCAR-8; conditions: read-out: apparent Kd, compound concentrations: 100 nM and 1000 nM (sheet 'Samples'), n = 1
# RET = test system: RET; parameters: species or system human, MV4-11 + K-562 + COLO205 + SK-N-BE2 + OVCAR-8; conditions: read-out: apparent Kd; compound concentrations: 100 nM and 1000 nM (sheet 'Samples'), CATDS: 1.6938963358117499E-2; n = 1
# SIK2 = test system: SIK2; parameters: species or system human, MV4-11 + K-562 + COLO205 + SK-N-BE2 + OVCAR-8; conditions: read-out: apparent Kd; compound concentrations: 100 nM and 1000 nM (sheet 'Samples'), CATDS: 1.7275561883006999E-2; n = 1
# PKN3 [2] = conditions: hek293t cells
# Q6ZSR9, sequence (Q6ZSR9 whole entry, looked up): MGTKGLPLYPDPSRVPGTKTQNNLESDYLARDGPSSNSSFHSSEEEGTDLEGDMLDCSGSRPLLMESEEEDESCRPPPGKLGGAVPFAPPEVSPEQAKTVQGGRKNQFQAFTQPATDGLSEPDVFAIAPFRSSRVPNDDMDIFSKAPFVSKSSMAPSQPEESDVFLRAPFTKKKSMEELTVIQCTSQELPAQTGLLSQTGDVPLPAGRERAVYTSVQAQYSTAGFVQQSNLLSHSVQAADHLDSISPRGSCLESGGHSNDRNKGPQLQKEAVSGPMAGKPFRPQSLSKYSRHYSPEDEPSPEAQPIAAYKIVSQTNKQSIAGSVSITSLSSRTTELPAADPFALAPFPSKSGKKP
smiles,measurement,setting,value
CN(c1ccc(NC(=O)Nc2cccc(Cl)c2)cc1)c1ccnc(N)n1.Cl [GW830707A],potency estimated from few doses,AAK1,1150 nM
same,potency estimated from few doses,CLK1,42 nM
same,potency estimated from few doses,CLK4,90.4 nM
same,potency estimated from few doses,CSNK2A1;CSNK2A3; CATDS: 1.0372533520716E-2,1990 nM
same,potency estimated from few doses,CSNK2A2; CATDS: 1.04920498001006E-2,1760 nM
same,potency estimated from few doses,GAK,29.6 nM
same,potency estimated from few doses,GSK3A,46.1 nM
same,potency estimated from few doses,GSK3B,62.2 nM
same,potency estimated from few doses,MELK,2160 nM
same,potency estimated from few doses,NUAK1,1510 nM
same,potency estimated from few doses,PAK4,911 nM
same,potency estimated from few doses,PKN1,482 nM
same,potency estimated from few doses,"PKN3 [1]; compound concentrations: 100 nM and 1000 nM (sheet 'Samples'), CATDS: 1.09744327233877E-2",1140 nM
same,potency estimated from few doses,Q6ZSR9; CATDS: 1.11912324380908E-2,964 nM
same,potency estimated from few doses,RET,90.7 nM
same,potency estimated from few doses,SIK2,84.5 nM
CCn1c(-c2nonc2N)nc2c(C#CC(C)(C)O)nc(CN3CCCC3)cc21 [GSK1000163A],potency estimated from few doses,"PKN3 [1]; compound concentrations: 100 nM and 1000 nM (sheet 'Samples'), CATDS: 0.30633787059967998",558 nM
same,potency estimated from few doses,Q6ZSR9; CATDS: 0.15882546471257,2130 nM
same,IC50,"PKN3 [2]; read-out: Average, SD, n = 4",6970 nM
same,IC50,PKN3 [2]; read-out: Rep 1,11100 nM
same,IC50,PKN3 [2]; read-out: Rep 2,9200 nM
same,IC50,PKN3 [2]; read-out: Rep 3,6130 nM
same,IC50,PKN3 [2]; read-out: Rep 4,1430 nM
Cl.NCc1ccc(-c2nc(-c3ccc(Cl)c(O)c3)c(-c3ccncc3)[nH]2)cc1 [SB-476429-A],potency estimated from few doses,PKN3 [1]; compound concentrations:100 nM and 1000 nM (sheet 'Samples'),36 nM
same,IC50,"PKN3 [2]; read-out: Average, SD, n = 4",243 nM
same,IC50,PKN3 [2]; read-out: Rep 1,589 nM
same,IC50,PKN3 [2]; read-out: Rep 2,211 nM
same,IC50,PKN3 [2]; read-out: Rep 3,86.7 nM
same,IC50,PKN3 [2]; read-out: Rep 4,85.4 nM
Cc1cccc2c(-c3ccncn3)c(-c3ccc(F)cc3)nn12 [GW515532X],potency estimated from few doses,"PKN3 [1]; compound concentrations: 100 nM and 1000 nM (sheet 'Samples'), CATDS: 0.37134711180045199",663 nM
same,IC50,"PKN3 [2]; read-out: Average, SD, n = 3",26700 nM
same,IC50,PKN3 [2]; read-out: Rep 1,78800 nM
same,IC50,PKN3 [2]; read-out: Rep 2,922 nM
same,IC50,PKN3 [2]; read-out: Rep 4,257 nM
O=C1NC(=O)/C(=C/c2ccc3ncccc3c2)S1 [RO4603632-000],potency estimated from few doses,CSNK2A1;CSNK2A3; CATDS: 0.36519548051145401,279 nM
same,potency estimated from few doses,CSNK2A2; CATDS: 0.36768987461520503,276 nM
CONC1=NC(=O)/C(=C/c2ccc3ncccc3c2)S1 [RO4613269-000],potency estimated from few doses,CSNK2A1;CSNK2A3; CATDS: 0.42776292921510001,58.1 nM
same,potency estimated from few doses,CSNK2A2; CATDS: 0.433008345682735,56.8 nM
